PDI inh = inhibitors of human protein disulfide isomerase; P07237; PDI insulin aggregation turbidity, A650, 90 min; inhibition, % at 10 µM; actives 0.052% (n = 350,000); AID 588391;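 active = mean inhibition across replicates of 30% or more, whatever share of single replicates reach that level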
ERp5 inh = inhibitors of human ERp5. actives 0.05% (n = 350,000). inhibition, % at 9.99 µM. ERp5 insulin aggregation, absorbance 650 nm, 90 min;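 active = mean replicate inhibition above about 25%, with every replicate also reaching it, limit read from the data, passing the limit was not always enough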
DENV2 CPE = protects cells from dengue virus 2 cytopathic effect. CPE inhibition, % at 9.99 µM. DENV2-infected cells, cytopathic effect rescue, plate reader. actives 1.7% (n = 350,000). AID 651640; in the data active = CPE inhibition above about 20%, passing the limit was not always enough; tested in BHK-21 cells;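 note: 0% = median of neutral control wells and 100% = median of positive control wells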
ERAP1 HTS inh = blocks human ERAP1 aminopeptidase activity; recombinant ERAP1, Leu-AMC fluorescence, 60 min; actives 0.15% (n = 340,000); inhibition, % at 10.7 µM; Q9NZ08;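 active = mean replicate inhibition of at least 30%, or all replicates individually reaching that 30% level; inactive = mean below 30% and not every replicate reaching it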;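 note: 0% = neutral control wells and 100% = L-leucinethiol positive control wells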
MLL AF4-AF9 inh = MLL-AF4/AF9 protein interaction inhibition | AlphaScreen, biotin-AF4 peptide binding to FLAG-AF9 | inhibition, % at 10 µM | actives 0.47% (n = 350,000);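 active = every replicate reaching a set inhibition limit, whatever the replicate mean, cut at about 25% in these data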;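 note: 0% = plate neutral control median and 100% = total signal loss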
The depositor's hits bear a star; ? = inconclusive; . = no result shown. The list is not random: actives were taken first. Their share in the collection is about 1.8%.

SMILES	PDI inh	ERp5 inh	DENV2 CPE	ERAP1 HTS inh	MLL AF4-AF9 inh
COc1ccc(C#Cc2cnc3c(c2)C(=O)N([C@@H](C)CO)C[C@H](C)[C@H](CN(C)CC2CCCC2)O3)cc1	.	3	37*	2	7
C[C@@H]1CN([C@H](C)CO)C(=O)Cc2cc(NC(=O)CCN3CCOCC3)ccc2O[C@@H]1CN(C)Cc1ccc(C(=O)Nc2ccccc2N)cc1	.	4	5	-1	3
Cc1ccc(S(=O)(=O)Nc2ccc3c(c2)C(=O)N([C@H](C)CO)C[C@H](C)[C@H](CN(C)S(=O)(=O)c2cccs2)OCCCC[C@H](C)O3)cc1	.	-7	?	0	2
CCOC(=O)c1c(C)n(OCc2ccccc2)c2ccc3nonc3c12	-4	-1	-1	-6	33*
C[C@@H]1CCCCO[C@H](CN(C)S(=O)(=O)c2ccccc2)[C@@H](C)CN([C@H](C)CO)C(=O)c2cc(NS(=O)(=O)c3cn(C)cn3)ccc2O1	.	4	-1	-2	-3
COc1ccc(NC(=O)Nc2ccc3c(c2)C(=O)N([C@@H](C)CO)C[C@@H](C)[C@@H](CN(C)C(=O)Nc2c(C)noc2C)OCCCC[C@@H](C)O3)cc1	.	-1	1	0	1
O=C(c1ccccc1)N1CC[C@@H]2[C@@H](CO)Nc3ccc(C#Cc4cccc(F)c4)cc3[C@@H]21	.	.	23*	.	.
O=C(Nc1ccc2c(c1)[C@H]1C[C@@H](CC(=O)N3CCc4ccccc4C3)O[C@H](CO)[C@H]1O2)c1ccc2c(c1)OCO2	.	1	8	-1	2
O=C(C[C@@H]1CC[C@H](NC(=O)Nc2cc(F)ccc2F)[C@H](CO)O1)Nc1ccc(-c2ccccc2)cc1	.	0	-12	1	-6
O=C(C[C@@H]1C[C@H]2c3cc(NC(=O)Nc4ccccc4)ccc3O[C@H]2[C@H](CO)O1)NCc1ccccc1	.	2	4	-5	4
CO[C@@H]1CN(C)C(=O)c2cc(NC(=O)C3CCOCC3)ccc2OC[C@@H](C)N(C)C[C@@H]1C	.	3	36*	0	-1
COCCNC(=O)C[C@H]1C[C@@H]2c3cc(NC(=O)Nc4ccc(OC)cc4)ccc3O[C@@H]2[C@H](CO)O1	.	0	?	2	-8
COCCN(C(=O)COC(=O)CNC(=O)c1cccs1)c1c(N)n(Cc2ccccc2)c(=O)[nH]c1=O	-14	-3	-4	35*	-2
CC(C)Cn1c(N)c(C(=O)COC(=O)c2ccc(O)cc2)c(=O)n(C)c1=O	55*	0	-1	-1	-7
CC1(C)Oc2ccc3ccc(=O)oc3c2C[C@H]1O[C@@H]1O[C@H](CO)[C@@H](O)[C@H](O)[C@H]1O	-2	-2	41*	.	-3
Cc1noc(C)c1S(=O)(=O)Nc1ccc2c(c1)C(=O)N([C@H](C)CO)C[C@H](C)[C@H](CN(C)Cc1ccc(C(=O)Nc3ccccc3N)cc1)O2	.	4	24*	-1	-1
O=S(=O)(c1cccs1)N1CCCCN2[C@@H](CO)[C@H](c3ccc(Br)cc3)[C@@H]2C1	.	1	33*	-1	1
COCC(=O)N(C)C[C@@H]1Oc2cc(C#CC(C)(C)O)ccc2S(=O)(=O)N([C@H](C)CO)C[C@@H]1C	.	61*	11	0	-2
CCN(CC)Cc1c(O)ccc2cc(-c3nc4ccccc4n3C)c(=O)oc12	0	1	14	91*	-4
C[C@@H]1CN([C@@H](C)CO)C(=O)c2cccc(NS(C)(=O)=O)c2O[C@H]1CN(C)C(=O)Nc1ccc(C(F)(F)F)cc1	.	1	79*	0	-2
Cc1nn(-c2ccccc2)c(N)c1N=Nc1ccccc1	-9	2	-5	2	31*
COc1ccc(-c2cnc3c(c2)C(=O)N([C@H](C)CO)C[C@@H](C)[C@H](CN(C)S(C)(=O)=O)O3)cc1	.	4	-7	-5	-2
O=C(c1ccc2c(c1)OCO2)N1CC2(C1)[C@@H](c1ccccc1)[C@@H](CO)N2C(=O)C1CCC1	.	2	11	1	4
C[C@H]1CCCCO[C@@H](CN(C)Cc2ccc(C(=O)O)cc2)[C@@H](C)CN([C@@H](C)CO)C(=O)c2cc(NC(=O)Nc3ccc(F)cc3)ccc2O1	.	2	?	-4	0
COc1ccc(C2c3ccc(O)cc3Oc3ncn(Cc4ccco4)c(=N)c32)cc1OC (stereo unspecified)	33*	5	0	-2	2

Bioassay records: PubChem BioAssay, Broad Institute
